Among the data in the supplement of paper PMC13380429 are morphology score and SARS-CoV-2 infection rate values, retold here.

For test [1], the system named is Vero E6 infected with SARS-CoV-2. The test is described as follows: morphology score (similarity to uninfected cells); higher = more like uninfected cells. The conditions noted are these: 24 h.
Test [2] has the same test system. Nature of the test: SARS-CoV-2 infection rate relative to infected DMSO; higher = more infection, active = 60 or less. The conditions noted are these: 24 h.

As for `O=C(O)c1ccccc1C(=O)Nc1ccc(S(=O)(=O)Nc2nccs2)cc1` [phthalylsulfathiazole] (10 µM), in test [1], the morphology score was found to be 0.162. Also, the SARS-CoV-2 infection rate in test [2] is 102% (inactive).
Compound `O=c1cc[nH]c(=S)[nH]1` [2-thiouracil] (10 µM) had a morphology score in test [1] of 0.0168. In addition, in test [2], the SARS-CoV-2 infection rate was 108% (inactive).
Turning to `COc1ccc(C(C)=O)c(O)c1` [paeonol] (10 µM), in test [1], the morphology score turned out to be 0.0505. For the same compound, in test [2], the SARS-CoV-2 infection rate is 100% (inactive).
As to `N=C(N)SCCc1ccc(OCc2ccc([N+](=O)[O-])cc2)cc1` (10 µM), the morphology score in test [1] turned out to be 0.268. Further, in test [2], the SARS-CoV-2 infection rate is 85.5% (inactive).
In turn, `CCCCc1nc2cc(/C=C/C(=O)NO)ccc2n1CCN(CC)CC` (10 µM) displayed a morphology score in test [1] of -0.146. Further, in test [2], the SARS-CoV-2 infection rate is 109% (inactive).
Turning to `CCCC(=O)N1CCCN(c2nc(N)c3cc(OC)c(OC)cc3n2)CC1` [bunazosin] (10 µM), the morphology score in test [1] was 0.0754. In addition, the SARS-CoV-2 infection rate in test [2] was 108% (inactive).
`CCOC(=O)/C=C(C)/C=C/C=C(C)/C=C/c1c(C)cc(OC)c(C)c1C` [etretinate] (10 µM) came in with a morphology score in test [1] of -0.112. Besides, the SARS-CoV-2 infection rate in test [2] is 92.5% (inactive).
In test [1], `Fc1ccc(-c2cncc(CN3CCN(c4cccc5c4OCCO5)CC3)c2)cc1` [adoprazine] (10 µM) registered a morphology score of 0.131. Further, the SARS-CoV-2 infection rate in test [2] is 101% (inactive).
In test [1], `c1ccc(C[C@H](c2ccccc2)N2CCCCC2)cc1` (racemic) [1-(1,2-diphenylethyl)piperidine-(+/-)] (10 µM) yielded a morphology score of 0.349. Further, the SARS-CoV-2 infection rate in test [2] was 69% (inactive).
In test [1], `CCCNC(=O)N1N=C(c2ccc(N)cc2)c2cc3c(cc2C1C)OCO3` (stereo not drawn) (10 µM) displayed a morphology score of 0.256. In test [2], the SARS-CoV-2 infection rate was 96.5% (inactive).
As to `O=C(CNC(=O)c1ccc(Cl)cc1)NO` [benurestat] (10 µM), the morphology score in test [1] was 0.153. Also, in test [2], the SARS-CoV-2 infection rate is 114% (inactive).
On to `O=C(OC(C(F)(F)F)C(F)(F)F)N1CCN(Cc2cccc(Oc3ccccc3)c2)CC1` (10 µM), for which, in test [1], the morphology score was -0.142. For the same compound, the SARS-CoV-2 infection rate in test [2] was 24.5% (active).
Compound `CNC(=O)c1ccc2c(c1)CCO[C@H]2CCN1CCN(c2ccc(C(N)=O)cc2)CC1` (10 µM) registered a morphology score in test [1] of 0.0173. Moreover, the SARS-CoV-2 infection rate in test [2] was 106% (inactive).
As to `O=C(NCC(=O)N1CCCCC1)Nc1ccc2nnsc2c1` (10 µM), in test [1], the morphology score is -0.144. For the same compound, the SARS-CoV-2 infection rate in test [2] is 110% (inactive).
The compound `C[C@@H](O)[C@H]1C(=O)N2C(C(=O)O)=C(SCCNC=N)C[C@H]12` [imipenem] (10 µM) registered a morphology score in test [1] of -0.161. Moreover, the SARS-CoV-2 infection rate in test [2] was 114% (inactive).
For `C[C@@H]1Cc2c([nH]c3ccccc23)[C@@H](c2c(F)cc(/C=C/C(=O)O)cc2F)N1CC(C)(C)F` (10 µM) the same measures were -0.0686 and 105% (inactive).
As to `CC(C)(C)NCC(O)COc1cccc2[nH]c(C#N)cc12` (stereo not drawn) [cyanopindolol] (10 µM), the morphology score in test [1] is -0.0665. Moreover, the SARS-CoV-2 infection rate in test [2] is 107% (inactive).
In turn, `CC1(C)[C@@H](O)CC[C@]2(C)[C@H]3C(=O)C=C4[C@@H]5C[C@@](C)(C(=O)O)CC[C@]5(C)CC[C@@]4(C)[C@]3(C)CC[C@@H]12` [enoxolone] (10 µM) registered a morphology score in test [1] of 0.00688. For the same compound, the SARS-CoV-2 infection rate in test [2] was 110% (inactive).
For `CCCC[C@H]1C(=O)N(c2ccccc2)N(c2ccc(O)cc2)C1=O` [oxyphenbutazone] (0.833333 µM) the same measures were 0.131 and 102% (inactive).
`CC(C)N(CC[C@H](c1ccccc1)c1cc(CO)ccc1O)C(C)C` [5-hydroxymethyl-tolterodine] (10 µM) showed a morphology score in test [1] of 0.191. Also, the SARS-CoV-2 infection rate in test [2] was 94.5% (inactive).
For `Cc1ccc(NC(=O)c2ccc(CN3CC[C@H](N(C)C)C3)c(C(F)(F)F)c2)cc1Nc1nccc(-c2cncnc2)n1` [bafetinib] (0.833333 µM) the same measures were 0.358 and 104% (inactive).
Turning to `O=c1[nH]c([C@@H]2CCCN2)nc2c1oc1ccc(Cl)cc12` (0.833333 µM), in test [1], the morphology score came to 0.106. The SARS-CoV-2 infection rate in test [2] was 104% (inactive).
`C=CC(=O)Nc1ccc2ncnc(Nc3ccc(OCc4cccc(F)c4)c(Cl)c3)c2c1` (10 µM): the morphology score in test [1] is -0.0546. In test [2], the SARS-CoV-2 infection rate was 102% (inactive).
For `Nc1sc2c(c1C(=O)c1ccc(Cl)cc1)CCCC2` (10 µM) the same measures were 0.0676 and 96.5% (inactive).
`CCc1cc(C(C)=O)c(O)cc1OCCCCCC(C)(C)c1nn[nH]n1` (10 µM) showed a morphology score in test [1] of 0.0736. Moreover, in test [2], the SARS-CoV-2 infection rate was 100% (inactive).
In test [1], `NS(=O)(=O)c1cccc2c1c([N+](=O)[O-])cc1nc(O)c(O)nc12` (10 µM) gave a morphology score of -0.0523. The SARS-CoV-2 infection rate in test [2] is 104% (inactive).
Take `C/C(O)=C(\C#N)C(=O)Nc1ccc(C(F)(F)F)cc1` [teriflunomide] (10 µM): in test [1], the morphology score is 0.0341. In test [2], the SARS-CoV-2 infection rate was 108% (inactive).
In turn, `CCc1[nH]c(=O)[nH]c1C(=O)c1ccncc1` [piroximone] (10 µM) yielded a morphology score in test [1] of 0.142. Moreover, in test [2], the SARS-CoV-2 infection rate is 100% (inactive).
With `Cc1ncc([N+](=O)[O-])n1CCO` [metronidazole] (10 µM), in test [1], the morphology score was -0.0912. The SARS-CoV-2 infection rate in test [2] is 118% (inactive).
